Assay outcomes from PubChem BioAssay.
Gal4-VP16 FLuc = Gal4-VP16 reporter inhibition counter-screen; 3.5% of 310,000 active; Drosophila S2 Gal4-VP16 UAS-luciferase, luminescence, 20 h; Potency, µM (top dose mostly 53.6 µM), for the others: at the highest dose activity, negative = inhibition, hits mostly inhibitors;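 further: Gal4-VP16 expression switched on by copper sulfate through the metallothionein promoter; on the % scale 0 is the no-effect control and ±100 the full control effect; nearly all actives have a fitted effect of over 50% in size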
MCF10A rereplic = DNA re-replication induction in MCF 10a cells | MCF 10A DNA re-replication, Hoechst nuclear intensity, 48 h | Potency, µM (doses to about 46.1 µM), for inactives: at the highest dose activity, positive = re-replication, most hits filed as activators | 2.9% of 350,000 active; further: % of control where 0% means no effect; nearly all actives have a fitted effect of over 50% in size
SW480 rereplic = DNA re-replication induction in SW480 cells. SW480 DNA re-replication, Hoechst DNA content imaging, 48 h. Potency, µM (highest dose often 46.1 µM), for inactives: top-dose re-replication activation, hits mostly activators. 1.8% of 340,000 active. AID 624297; further: % of control where 0% means no effect; nearly all actives have a fitted effect of over 55% in size
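250 cells/well; 23 nL cpd via pin tool; 48 hr, 37 C, 5% CO2; Hoechst 40 min; imager read of total nuclear intensity, ex 405/em 500-530 nm.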
RORgamma inh = inhibitors of mouse ROR gamma transcriptional activity; 5.4% of 310,000 active; Potency, µM (doses to about 53.6 µM), without a hit: at the highest dose activity change, negative = inhibition, usual class: inhibitors; AID 2551; Drosophila S2 Gal4-RORgamma UAS-luciferase reporter, 20 h; further: on the % scale 0 is the no-effect control and ±100 the full control effect; nearly all actives have a fitted effect of over 60% in size
Target sequence (P51450 whole entry, looked up, the tested form may be a part): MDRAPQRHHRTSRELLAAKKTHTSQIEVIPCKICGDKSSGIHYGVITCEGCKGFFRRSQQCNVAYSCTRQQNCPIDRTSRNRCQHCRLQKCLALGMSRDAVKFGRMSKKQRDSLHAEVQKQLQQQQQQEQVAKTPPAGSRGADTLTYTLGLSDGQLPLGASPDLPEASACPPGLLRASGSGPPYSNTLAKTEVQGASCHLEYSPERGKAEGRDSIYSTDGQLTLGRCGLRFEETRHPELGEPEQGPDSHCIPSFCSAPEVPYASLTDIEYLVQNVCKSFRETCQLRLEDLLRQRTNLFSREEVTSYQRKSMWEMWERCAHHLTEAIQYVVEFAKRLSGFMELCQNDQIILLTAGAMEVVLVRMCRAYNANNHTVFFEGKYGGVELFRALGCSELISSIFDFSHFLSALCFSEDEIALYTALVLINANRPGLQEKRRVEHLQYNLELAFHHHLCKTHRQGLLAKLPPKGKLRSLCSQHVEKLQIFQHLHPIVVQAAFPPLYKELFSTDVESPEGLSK
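Schneider cells (Drosophila), stable Gal4 DBD–ROR gamma + UAS-luc; 1 hr cmpd preincubation; Cu2+ induction 700 uM final; 20 hr ambient; luminescence.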
KB-V1 cytotox = KB-V1 MDR subline cytotoxicity; KB-V1 MDR cells viability, CellTiter-Glo, 72 h; Potency, µM (top dose mostly 46.1 µM), most hits filed as cytotoxic; 3.4% of 400,000 active; AID 1347076; further: on the % scale 0 is the no-effect control and ±100 the full control effect; nearly all actives have a fitted effect of over 60% in size
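Drug-selected KB-V1 cells, grown in DMEM lacking phenol red with 10% FBS, receive compound titrations; after three days at 37 degrees C, surviving cell ATP is quantified by CellTiter-Glo luminescence and responses normalized and curve-fitted.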
KB-3-1 cytotox = KB-3-1 parental cell cytotoxicity; KB-3-1 viability, CellTiter-Glo ATP luminescence, 72 h; Potency, µM (titrated, usually from 46.1 µM), most hits filed as cytotoxic; 1.4% of 400,000 active; further: on the % scale 0 is the no-effect control and ±100 the full control effect; nearly all actives have a fitted effect of over 60% in size
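Multi-concentration cytotoxicity screen in KB-3-1 cells grown in DMEM lacking phenol red with 10% FBS. After 72 h at 37 °C with compound, ATP-dependent luminescence was recorded.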
* hit, by the source's call; i = inactive; ? = inconclusive; · = no result given; [ ] = dose if it differs, or a comment. Rows were chosen to be rich in hits. Some 10% of all compounds tested hit in one or more screens of this group. The call rests on the fitted dose curve; in most records, active means well fitted curve in the direction sought with a large enough effect; inconclusive means small, poorly fitted or top-dose-only effect, or another doubt; inactive means no such curve, though single readings can be large; an effect the other way counts as inactive or inconclusive. Potency means the concentration at half of the fitted maximal effect.

SMILES	Gal4-VP16 FLuc	MCF10A rereplic	SW480 rereplic	RORgamma inh	KB-V1 cytotox	KB-3-1 cytotox
COc1ccc(S(=O)(=O)Nc2cccc(S(=O)(=O)N3CCCCCC3)c2)cc1	-11%	-6%	8%	26%	i	i
C/C(=N/NC(=O)c1cccc(C)c1)c1c(O)cc(C)oc1=O	3.5µM*	5%	-5%	?	?	?
Cc1cc(C)n(-c2nc3ccccc3c(=O)n2OCC(C)C)n1	2%	-9%	-2%	?	i	i
O=c1cc(O)n(C2CCCCCC2)c(=O)[nH]1	17%	3%	-4%	8%	?	i
CCc1nnc(NC(=O)c2ccc(S(=O)(=O)N(C)Cc3ccccc3)cc2)o1	?	-1%	2.6µM*	0.13µM*	3.7µM*	?
CCNC(=S)NC1CC2CCCC(C1)N2CCc1ccccc1 (centres undefined)	-2%	0.73µM*	?	-24%	i	i
Cc1cc(=O)n(CC(=O)N2CCN(c3ccc(F)cc3)CC2)c2c1c(C)nn2C	·	·	·	·	i	i
CCC(=O)N1CCN(c2ccc(NC(=O)c3ccc(N4CCCC4)c([N+](=O)[O-])c3)cc2)CC1	1%	-5%	-13%	26%[10 µM]	i	i
O=C(NCCCOc1ccc([N+](=O)[O-])cc1Cl)OCc1ccccc1	·	9%	-3%	·	?	i
O=C(NC1=NCCS1)C1CC2CCC1C2 (centres undefined)	-3%	1%	2%	?	?	i
COc1ccc(Nc2c(C3CC3)nc3nc(C)cc(C)n23)cc1	·	·	·	·	i	?
CC1(C)SC(=S)N(/N=C/c2ccccc2O)C1N(O)C(=O)Nc1ccccc1 (centres undefined)	?	?	?	18µM*	i	i
Cc1ccc(C)c(NC(=O)c2nc(S(C)(=O)=O)ncc2N(Cc2ccc(C(C)(C)C)cc2)Cc2ccco2)c1	·	·	·	·	i	i
Fc1ccc(/C=N/NC(=S)NCCc2ccccc2)cc1F	8.9µM*	-2%	-12%	7.1µM*	i	i
CCOc1c(Br)cc(CNC2CCCCCCC2)cc1OC	2%	10µM*	?	?	?	?
Cc1cc(C)nc(-n2nc(C)c3c2N(Cc2ccccc2C)C(=O)CC3c2ccc(Cl)cc2)n1 (centres undefined)	·	·	·	·	i	i
CN1CC(=O)NC1=NC(=O)c1ccc(Cl)c(S(=O)(=O)N2CCCCCC2)c1	16µM*	?	19%	3.5µM*	?	i
COC(=O)c1[nH]c2c(c1C)C(=O)CC(c1ccccc1)C2 (centres undefined)	0%	13%	17%	31%	0.58µM*	1.3µM*
CCc1c(-c2n[nH]c(=S)n2Cc2ccccc2)csc1C	7.9µM*	?	-1%	2.2µM*	i	i
O=C(NCC1CCCO1)C(c1cccs1)N(C(=O)c1ccc(-c2ccccc2)[nH]1)C1CCCC1 (centres undefined)	-18%	12%	13%	?	?	i
CCc1cccc(NC(=O)Cn2nc3c4cc(F)ccc4n(Cc4cccc(C)c4)cc-3c2=O)c1	·	·	·	·	i	?
O=C1OC(N2C(=O)CC[C@H]2C(=O)Nc2cccc(F)c2)c2ccccc21 (some centres undefined)	-2%	-57%	4.1µM*	-5%	i	i
CCCS(=O)(=O)NC(=O)C1(C)CCCN(C(=O)c2cccc(Cl)c2)C1 (centres undefined)	·	·	·	·	i	i
COc1cc(C(=O)Oc2c(OC)cc(C(=S)N3CCOCC3)cc2OC)cc(OC)c1OC	-1%	-4%	-5%	10%	i	i
O=C1c2cccc3c(N4CCCCC4)ccc(c23)C(=O)N1c1cccc(O)c1	?	12µM*	?	?	?	?
SMILES	Gal4-VP16 FLuc	MCF10A rereplic	SW480 rereplic	RORgamma inh	KB-V1 cytotox	KB-3-1 cytotox
O=C1OCCC1Sc1nc2ccccc2c(=O)n1Cc1ccccc1 (centres undefined)	-9%[10 µM]	18%	-3%	1%	i	i
Cc1ccc(-n2c([C@@H]3C[C@H]3c3ccccc3)n[nH]c2=S)cc1	?	?	?	2.8µM*	?	i
CC(=O)Nc1ccc(/C=N/Nc2nc3ccccc3[nH]2)cc1	-5%	7%	23%	?	i	23µM*
Cc1c(O)ccc(C(=O)CN2CCN(Cc3ccc4c(c3)OCO4)CC2)c1O	-7%	3%	-60%	-6%	23µM*	i
Cc1c(C(=O)NCc2ccccc2Cl)sc2nc3n(c(=O)c12)CCCCC3	·	·	·	·	i	i
CC1(C(=O)Nc2cnc3ccccc3c2)CCN1Cc1cc2ccccc2o1 (centres undefined)	·	·	·	·	?	i
COC(=O)c1cc2sccc2n1CC(=O)Nc1ccc(C)cc1C	·	·	·	·	i	i
CC(=O)N1CCCc2cc(S(=O)(=O)N3CCC(N(C)C(C)C)CC3)ccc21	·	·	·	·	i	i
CC(=O)N1CCC2(CC1)CC(=O)c1cc(OCC(=O)NCc3ccc(C)cc3)ccc1O2	1%	17%	1%	?	18µM*	i
CC(=O)CC1c2ccccc2C=C(c2ccsc2)N1c1ccc(-c2cccs2)cc1 (centres undefined)	·	·	·	·	i	?
CN(C(=O)CSc1nc(N)cc(=O)[nH]1)C1CCCCC1	·	·	·	·	?	i
CC(C)CCNC(=O)c1cnc2sc(N3CCCCC3)nn2c1=O	·	·	·	·	i	i
C/C(=N\NC(=S)NCc1ccccc1)c1ccc2c(c1)OCCO2	8.9µM*	19%	-5%	2.8µM*	i	i
N/C(=N\OC(=O)COc1ccc(Br)cc1Cl)c1ccccn1	?	13%	1%	?	i	i
COc1cc(/C=N/NC(=O)Nc2cccc3nsnc23)cc(OC)c1OC	4%	3.3µM*	?	?	i	i
COC(=O)c1cc(Cl)c(NC(=O)c2ccc(C(C)(C)C)cc2)cc1OC	-7%[0.365 µM]	9.2µM*	20%	?	i	i
